Assay outcomes (PubChem BioAssay)
KB-3-1 cytotox: kills parental KB-3-1 adenocarcinoma cells. hit rate 1.4% among 400,000. Potency, µM (titrated, usually from 46.1 µM), actives largely listed as cytotoxic. KB-3-1 viability, CellTiter-Glo ATP luminescence, 72 h. AID 1347075; also: nearly all actives have a fitted effect of over 60% in size
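Cytotoxicity measured as CellTiter-Glo luminescence after 72 h at 37 C. Compound titrations were pinned onto drug-naive KB-3-1 parental adenocarcinoma cells grown in DMEM with 10% FBS, and normalized data fitted to concentration-response curves.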
HT1080 IDH1KD tx: toxicity to HT-1080 IDH1 knockdown cells (counter line); HT-1080 IDH1 knockdown viability, ATP luminescence, 48 h; Potency, µM (top dose mostly 46.1 µM), for the others: at the top dose activity, negative = toxicity, most hits filed as cytotoxic; hit rate 2% among 360,000; AID 686971;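 also: 0% = DMSO wells and -100% = cell-free medium wells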
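Luminescent ATP read-out (CellTiter-Glo, 10 min at room temperature) after 48 h compound exposure at 37 °C gave viability of IDH1-knockdown HT-1080 cells. Activity was normalised to DMSO and cell-free wells, then fitted as concentration-response curves.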
HT1080-NT tox: kills 2HG-producing HT-1080-NT fibrosarcoma cells; hit rate 1.6% among 360,000; Potency, µM (doses to about 46.1 µM), without a hit: at the highest dose activity, negative = less viability, most hits filed as cytotoxic; HT-1080-NT fibrosarcoma viability, CellTiter-Glo ATP luminescence, 48 h;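 also: NT is the 2HG producing partner of a matched IDH1 knockdown line; 0% = DMSO-treated cells and -100% = media-only wells without cells; nearly all actives have a fitted effect of over 55% in size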
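Read-out is CellTiter-Glo luminescence after 10 minutes at room temperature, following 48 hours' compound treatment of HT-1080-NT cells (750 cells/well, RPMI, 5% FBS, 37 degrees C).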
KB-V1 MDR tox: kills drug-selected multidrug resistant KB-V1 cells; KB-V1 MDR cells viability, CellTiter-Glo, 72 h; Potency, µM (highest dose often 46.1 µM), actives largely listed as cytotoxic; hit rate 3.4% among 400,000; AID 1347076; also: nearly all actives have a fitted effect of over 60% in size
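In this primary screen, KB-V1 cells overexpressing P-gp are incubated with library compounds (lowest to highest concentration) for 72 h at 37 degrees C before a luminescent ATP viability read.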
* hit, by the source's call; i = inactive; ? = inconclusive; nt = no result shown; ! = repeats disagree; [ ] = dose if it differs, or a comment. In the library only some 5.7% were active in any assay of this set; here they are far more common. Calls follow the shape of the dose curve; as a rule, active = well fitted curve in the direction sought with a large enough effect; inconclusive = small, poorly fitted or top-dose-only effect, or another doubt; inactive = no such curve, though single readings can be large; an effect the other way counts as inactive or inconclusive. Unless noted, % is scaled to controls: 0 for no effect and ±100 for the full control effect; potency is read from the fitted curve at half-maximal effect.

SMILES	KB-3-1 cytotox	HT1080 IDH1KD tx	HT1080-NT tox	KB-V1 MDR tox
COC(=O)c1c(NC(=O)CN(c2ccccc2)S(C)(=O)=O)sc2c1CCCC2	i	-7%	-8%	10µM*
Nc1nc(COC(=O)CCC(=O)c2ccccc2)nc(Nc2ccccc2)n1	i	-1%	6%	i
COc1ccc2nc(NC(=O)C3CC(=O)N(c4ccc5c(c4)OCCO5)C3)sc2c1 (configuration not stated)	i	-18%	-1%	i
CCCc1c(-c2ccccc2)ncn1Cc1ccccc1OC	?	?	-27%	18µM*
CC(=O)N(c1ccccc1C)C1CCCC1	i	8%	13%	i
CN1CCN(Cc2cc(Cl)c3cccnc3c2OC(=O)c2cccs2)CC1	?	-11%	-5%	5.8µM*
O=C(NCc1ccccc1F)c1cccc(NC(=O)N2CCSc3ncccc32)c1	i	nt	nt	i
CC1=C(C(N)=O)C(c2ccc(C)cc2)n2nc(SCc3ccccc3)nc2N1 (configuration not stated)	i	nt	nt	i
Cc1cc2nnc(SCC(=O)NCc3ccco3)n2c2ccccc12	5.8µM*	?	?	i
COc1ccc(CCCNC(=O)C2Cc3c(-c4ccccc4)ccnc3O2)cc1 (configuration not stated)	?	?	8.2µM*	?
O=[N+]([O-])c1ccc(Nc2nc(NCCN3CCOCC3)nc(Nc3ccc(I)cc3)n2)cc1	?	nt	nt	i
Brc1ccc2[nH]c3c(N4CCc5ccccc5C4)ncnc3c2c1	i	23µM*	18µM*	i
CCc1ccc(NC(=O)c2cnn3c(C)cc(C)nc23)cc1	i	nt	nt	?
COC(=O)c1cc(NC(=O)c2sc3ncn(Cc4cccc(F)c4)c(=O)c3c2C)cc(C(=O)OC)c1	i	nt	nt	i
COc1ccc(NC(=O)c2cc(-c3ccccc3OC)on2)cc1	4µM*	6.3µM*	4.5µM*	1µM*
CCOc1ccc(C(=O)/C=C/c2cc(OC)c(OC)c(OC)c2)cc1	?	16µM*	?	?
COc1ccc(CCn2c3c(c(=O)[nH]c2=O)C(NC(=O)c2ccccc2F)(C(F)(F)F)C(=O)N3)cc1OC (configuration not stated)	i	nt	nt	i
COc1ccc(CC(=O)Nc2cccc(-c3nnc(-c4ccc(C)cc4)o3)c2)cc1OC	i	?	?	4.1µM*
O=C(NCCS(=O)(=O)NC1CCCC1)c1ccc(F)cc1	i	21%	23%	i
COc1ccc(-c2nc3sc(CCNC(=O)c4cc(OC)c(OC)c(OC)c4)c(C)n3n2)cc1	i	nt	nt	i
CCOc1ccc(Cn2c(=O)sc3ccccc32)cc1OC	?	-8%	-16%	12µM*
CCc1ccccc1Nc1nn2c(=O)c3ccc(C(=O)NCc4ccccn4)cc3nc2s1	?	0.029µM*	0.26µM*	i
CCN(CC)CCCN1CC(O)=C(c2nc3ccccc3s2)C1=N	i	?	?	i
COc1cc(NC(=O)Nc2ccc3c(c2)OCO3)cc(OC)c1OC	i	3%	-20%	i
O=S(=O)(c1ccccc1C(F)(F)F)N1CCN(S(=O)(=O)c2ccccc2C(F)(F)F)CC1	i	-2%	6%[9.24 µM]	i
SMILES	KB-3-1 cytotox	HT1080 IDH1KD tx	HT1080-NT tox	KB-V1 MDR tox
Cc1ccc2nc(SCc3ccccc3)c(C=O)c(=O)n2c1	i	8%	8%	8.2µM*
CC(C)c1ccc2c(c1)[C@H]1OCC[C@H]1[C@@H](c1cccs1)N2	6.5µM*	3.3µM*	2.9µM*	2.3µM*
CCOC(=O)[C@]12CCCC=C1N(Cc1ccc3c(c1)OCO3)C(=O)[C@H](CC(=O)NCc1cccc(C(F)(F)F)c1)C2	i	16µM*	10µM*	?
Cc1ccc(NC(=O)CCn2nc(-c3ccccc3)c3ccccc3c2=O)c(C)c1	i	nt	nt	?
Cc1ccc(Cl)c(NC(=O)CSc2cccc[n+]2[O-])c1Cl	i	5%	8%	i
Cc1nc(C(=O)Nc2ccc(Cl)cc2)sc1C1(C)CC(c2cccc([N+](=O)[O-])c2)=NO1 (configuration not stated)	i	-12%	5%	i
Oc1ccccc1C1C=C(c2ccc3c(c2)OCO3)NC(c2ccc(Br)cc2)N1 (configuration not stated)	i	nt	nt	i
CC(C)(C)NC(=O)c1cccc(NC(=O)CSc2ccc(Cl)cc2)c1	?	-10%	-1%	15µM*
COc1ccc(-c2csc(C(O)(c3ccccc3)C(F)(F)F)n2)cn1 (configuration not stated)	i	-29%	23µM*	i
O=C(NCc1ccccc1Cl)c1cnc(N2CCCCC2)c2ccccc12	i	nt	nt	i
CC(=O)c1cccc(NC(=O)c2oc(=O)c3ccccc3c2-c2ccccc2)c1	i	nt	nt	i
Cc1ccc(C)c(N2CCN(S(=O)(=O)c3ccc(C(=O)N(C)C)s3)CC2)c1	i	nt	nt	i
Cc1nn2cc(-c3ccc(OC(C)C)cc3)nc2s1	i	nt	nt	i
Clc1ccc(-n2ncc3c(NCc4ccco4)ncnc32)cc1	5µM*	?	-14%	?
CC(=O)Nc1ccc2cc3ccc(NC(C)=O)cc3nc2c1	23µM*	?	?	i
CCOc1ccc(NC(=O)Cn2cnc3sc(C)c(S(=O)(=O)N4CCN(c5ccccc5OC)CC4)c3c2=O)cc1	i	nt	nt	i
Cn1c(Sc2ccc([N+](=O)[O-])cc2C(F)(F)F)nnc1-c1ccccc1	?	0%	-7%	?
Cc1ccc2[nH]c(=O)c(CN(CC3CCCO3)S(=O)(=O)c3cccc4nsnc34)cc2c1 (configuration not stated)	i	3%	-2%	i
CCc1nc(CN2CCCC(C(=O)c3ccc4c5c(cccc35)CC4)C2)c(C)[nH]1 (configuration not stated)	i	16µM*	15µM*	?
CC1CCN(c2ncnc3c2cnn3Cc2ccc(Cl)cc2)CC1	i	-16%	-13%	?
Cc1nn(-c2ccccc2)c(C)c1C(=O)Nc1nnc(-c2ccco2)o1	?	-23%	-25%	5.8µM*
CC(=NNC(=S)N1CC2CCC(CC2)C1)c1ccncn1	?	?	16µM*	i
Cc1nn(Cc2ccc(C(=O)NN)o2)c(C)c1Cl	i	-1%	-6%	i
Cc1ccc(NC(=O)c2sc3nc(N4CCOCC4)c4c(c3c2N)CC(C)(C)OC4)cc1	i	15%	12%	i
Cc1cc(N2CCN(Cc3cn(C)nc3-c3cccc(Cl)c3)CC2)cc(C)n1	9.2µM*	16µM*	15µM*	?
CCCCOc1ccc(Br)cc1/C(C)=N/NC1=NCCN1	4.1µM*	6.5µM*	8.2µM*	5.8µM*
C[C@@H]1CCCCO[C@@H](CN(C)CC2CCCCC2)[C@@H](C)CN([C@H](C)CO)C(=O)c2cc(NS(=O)(=O)c3ccc(Cl)cc3)ccc2O1	?	?	16µM*	?
O=C(/C=C/c1ccco1)Nc1sc2c(c1C(=O)O)CCC2	i	?	-27%	i
O=C(NCCC1CCCCN1S(=O)(=O)c1ccc(Cl)cc1)C(=O)NCc1ccncc1 (configuration not stated)	i	4%	3%	i
COc1ccccc1NC(=O)Cn1nnc(C(=O)NCc2cccs2)c1N	2.1µM*!	2.1µM*	2.3µM*	5.8µM*
